# Measurements published in PubChem BioAssay.
# A number with no mark means an inactive call. For part of these data: Entries with a potency or affinity are not part of this list. Calls of active or inactive are those of the source. Unless noted, the rule behind the calls is not given here.
# Key:
# [1] = antimalarial activity against Dd2 strain (AID 2302;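 active = growth inhibition above 50% at the single 2 µM test dose, taken to imply half-maximal potency below 2 µM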;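 note: 0% = DMSO untreated growth and 100% = chloroquine plus artemisinin killed control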); details: P. falciparum Dd2 in RBCs, LDH growth readout, 72 h; at 2 µM; stronger effect = higher value
# [2] = human hepatoma cell viability loss – ATP luminescence, cytotoxicity control for P. falciparum antimalarial project, primary screen (AID 2303;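 active = inhibition above 50%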;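 note: 0% = DMSO wells and 100% = digitonin-killed cells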); details: HepG2 viability, 24-48 h, at 10 µM, stronger effect = higher value
# [3] = biological target: L-lactate dehydrogenase (Plasmodium falciparum (isolate CDC / Honduras)) (UniProt Q27743); test: PfLDH activity inhibition – cell lysate, 3D7 strain, counter-screen for P. falciparum growth inhibition project (AID 2304);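 note: 0% = vehicle and 100% = reference inhibitor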; details: P. falciparum 3D7 crude extract, LDH APAD/NBT absorbance; at 2 µM; stronger effect = higher value
# Chain of L-lactate dehydrogenase (Plasmodium falciparum (isolate CDC / Honduras)) (Q27743 whole entry, looked up): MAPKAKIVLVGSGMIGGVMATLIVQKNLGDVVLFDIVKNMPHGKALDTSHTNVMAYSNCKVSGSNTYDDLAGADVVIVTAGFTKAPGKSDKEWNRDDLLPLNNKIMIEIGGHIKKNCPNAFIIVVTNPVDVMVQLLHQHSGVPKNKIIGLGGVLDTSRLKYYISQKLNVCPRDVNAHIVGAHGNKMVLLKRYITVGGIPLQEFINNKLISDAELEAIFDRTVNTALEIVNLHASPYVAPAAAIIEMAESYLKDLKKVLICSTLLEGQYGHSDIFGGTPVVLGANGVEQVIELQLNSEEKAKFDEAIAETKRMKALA
# [4] = inhibition of 3D7 malaria parasite growth – strain 3D7 (AID 2306);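 note: 0% = DMSO wells and 100% = chloroquine plus artemisinin control wells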; details: P. falciparum 3D7 erythrocytic growth, LDH absorbance, 72 h; at 2 µM; stronger effect = higher value
# [5] = biological target: Calcium-dependent protein kinase 1 (Plasmodium falciparum (isolate 3D7)) (UniProt P62344); test: PfCDPK1 kinase inhibitors, biochemical, TCAMS library (AID 1159585; cut-off not given, nearly all actives have IC50 up to about 0.98 µM;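 note: inhibitors leave more ATP so luminescence rises with inhibition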); details: recombinant PfCDPK1, Kinase-Glo ATP depletion luminescence
# Chain of Calcium-dependent protein kinase 1 (Plasmodium falciparum (isolate 3D7)) (P62344 whole entry, looked up): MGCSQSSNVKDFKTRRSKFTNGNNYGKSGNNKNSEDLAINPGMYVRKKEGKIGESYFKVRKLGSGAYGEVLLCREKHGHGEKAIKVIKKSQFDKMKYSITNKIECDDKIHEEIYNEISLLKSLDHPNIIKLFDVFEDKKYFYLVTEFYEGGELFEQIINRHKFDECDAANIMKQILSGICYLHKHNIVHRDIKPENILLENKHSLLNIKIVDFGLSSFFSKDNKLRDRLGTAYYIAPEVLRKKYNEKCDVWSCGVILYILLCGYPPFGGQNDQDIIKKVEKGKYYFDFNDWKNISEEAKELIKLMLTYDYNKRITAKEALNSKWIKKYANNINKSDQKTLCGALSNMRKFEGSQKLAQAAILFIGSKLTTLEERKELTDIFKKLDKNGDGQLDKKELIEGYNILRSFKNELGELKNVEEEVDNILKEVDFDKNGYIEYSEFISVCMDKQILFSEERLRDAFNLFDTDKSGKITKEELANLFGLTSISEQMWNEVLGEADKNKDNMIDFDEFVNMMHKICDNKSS
# [6] = biological target: Plasmodium falciparum protein kinase 6 (PK6, PF3D7_1337100) (UniProt Q8IDW1); test: PfPK6 kinase inhibitors, biochemical, TCAMS library (AID 1159586); details: recombinant PfPK6, Kinase-Glo ATP depletion luminescence
# Chain of Plasmodium falciparum protein kinase 6 (PK6, PF3D7_1337100) (Q8IDW1 1-305): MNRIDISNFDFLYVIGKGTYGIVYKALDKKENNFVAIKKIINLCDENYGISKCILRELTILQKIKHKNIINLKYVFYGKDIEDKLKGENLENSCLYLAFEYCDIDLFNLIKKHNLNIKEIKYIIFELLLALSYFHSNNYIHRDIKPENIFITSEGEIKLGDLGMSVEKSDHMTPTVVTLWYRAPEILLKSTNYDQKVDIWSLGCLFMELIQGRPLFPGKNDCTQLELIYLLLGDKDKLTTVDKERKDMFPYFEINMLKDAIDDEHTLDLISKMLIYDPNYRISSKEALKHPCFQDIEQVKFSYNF
# [7] = biological target: Protein kinase 7 (PK7), Plasmodium falciparum 3D7 (PF3D7_0213400) (UniProt Q7YTF7); test: inhibition of Plasmodium PK7 catalytic activity – biochemical, TCAMS antimalarial set, Kinase-Glo luminescence (AID 1159587); details: recombinant PfPK7, Kinase-Glo ATP depletion luminescence
# Chain of Protein kinase 7 (PK7), Plasmodium falciparum 3D7 (PF3D7_0213400) (Q7YTF7 1-343): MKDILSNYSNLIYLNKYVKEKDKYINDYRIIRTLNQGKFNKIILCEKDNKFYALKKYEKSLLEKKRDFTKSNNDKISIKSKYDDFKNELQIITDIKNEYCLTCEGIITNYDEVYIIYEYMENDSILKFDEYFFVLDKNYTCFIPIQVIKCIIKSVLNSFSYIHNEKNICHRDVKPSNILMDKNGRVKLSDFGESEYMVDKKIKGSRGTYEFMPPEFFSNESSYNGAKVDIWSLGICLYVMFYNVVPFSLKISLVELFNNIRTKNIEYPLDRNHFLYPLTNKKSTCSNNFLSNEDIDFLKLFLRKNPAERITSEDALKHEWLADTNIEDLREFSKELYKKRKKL
# [8] = biological target: Calcium-dependent protein kinase 4 (Plasmodium falciparum (isolate 3D7)) (UniProt Q8IBS5); test: PfCDPK4 kinase inhibitors, biochemical, TCAMS library (AID 1159588; cut-off not given, nearly all actives have IC50 up to about 0.91 µM); details: recombinant PfCDPK4, Kinase-Glo ATP depletion luminescence
# Chain of Calcium-dependent protein kinase 4 (Plasmodium falciparum (isolate 3D7)) (Q8IBS5 whole entry, looked up): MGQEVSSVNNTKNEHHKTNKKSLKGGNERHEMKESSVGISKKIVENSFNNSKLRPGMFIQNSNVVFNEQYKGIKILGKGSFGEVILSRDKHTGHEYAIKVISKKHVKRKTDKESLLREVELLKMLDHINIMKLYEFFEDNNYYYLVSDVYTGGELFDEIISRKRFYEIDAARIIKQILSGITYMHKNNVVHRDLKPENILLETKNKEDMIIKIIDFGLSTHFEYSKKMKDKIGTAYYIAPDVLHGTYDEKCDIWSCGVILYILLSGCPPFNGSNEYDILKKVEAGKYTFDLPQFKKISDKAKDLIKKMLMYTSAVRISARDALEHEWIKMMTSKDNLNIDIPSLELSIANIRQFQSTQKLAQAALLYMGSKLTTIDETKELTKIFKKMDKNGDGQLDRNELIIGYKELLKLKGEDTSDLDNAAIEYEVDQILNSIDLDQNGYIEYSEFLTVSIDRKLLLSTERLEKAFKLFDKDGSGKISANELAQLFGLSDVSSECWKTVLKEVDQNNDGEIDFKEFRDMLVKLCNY
Compound,growth inhibition [1],inhibition [2],inhibition [3] [%],growth inhibition [4],outcome [5],outcome [6],outcome [7],outcome [8]
COc1ccc2nccc([C@@H](O)CN3CCC(NCCOc4cc(F)cc(F)c4)CC3)c2c1,86% (active),10%,-3,101% (active),inactive,inactive,inactive,inactive
CC1(C)N=C(N)N=C(N)N1c1cccc(C(F)(F)F)c1,68% (active),60% (active),0,95% (active),inactive,inactive,inactive,inactive
Cc1ccccc1C1CCN(C2CCC(NC(=O)/C=C/c3ccc(Cl)cc3)CC2)CC1 (stereo not drawn),25%,78% (active),4,99% (active),inactive,inactive,inactive,inactive
CC(C)NCc1ccc(-c2cccc(-c3nc4ccc(C(F)(F)F)cc4[nH]3)c2)cc1,100% (active),21%,-5,101% (active),inactive,inactive,inactive,inactive
CCc1cc2c(cc1CC)CC(NC[C@@H](O)c1ccc(O)c3[nH]c(=O)ccc13)C2,9%,-3%,-4,101% (active),inactive,inactive,inactive,inactive
CC(C)(C)Nc1cc(C2CC2)nc(-c2ccccn2)n1,75% (active),-2%,-1,88% (active),inactive,inactive,inactive,inactive
c1cc(CN2CCCCC2)cc(-c2ccc(-c3nc4ccccc4[nH]3)s2)c1,100% (active),11%,2,101% (active),inactive,inactive,inactive,inactive
CC(=O)Nc1ccc(COc2ccc(Nc3ccnc4cc(-c5ccccn5)ccc34)cc2)cc1,94% (active),99% (active),3,99% (active),inactive,inactive,inactive,inactive
COc1ccc(-c2ccc(NC(=O)c3ccc(C#N)cc3)cc2)cc1CN1CCCC1,51% (active),40%,5,95% (active),inactive,inactive,inactive,inactive
Cc1ccc(-c2cc(C(=O)Nc3ccc(S(=O)(=O)N4CCOCC4)cc3)[nH]n2)c(O)c1C,45%,18%,-5,91% (active),inactive,inactive,inactive,inactive
COc1ccc(CN2CCC(C(=O)Nc3cccc(-c4cccc(Cl)c4)c3)CC2)cc1O,0%,25%,-2,91% (active),inactive,inactive,inactive,inactive
CCOC(=O)c1cn(CC)c2cc(N3CCCCC3)c(F)cc2c1=O,96% (active),0%,2,97% (active),inactive,inactive,inactive,inactive
CCCCNc1ccc(C(=O)NC2CCN(C[C@H](O)c3ccnc4ccc(OC)cc34)CC2)cc1,64% (active),12%,-8,90% (active),inactive,inactive,inactive,inactive
COc1ccc2ncc(F)c(NC(=O)C3CCC(NCc4cc5c(F)cccc5[nH]4)CC3)c2n1 (stereo not drawn),29%,39%,-1,91% (active),inactive,inactive,inactive,inactive
CCN(CCCN1CCCCC1)c1cc(C)nc(Nc2cc(F)cc(F)c2)n1,64% (active),15%,5,102% (active),inactive,inactive,inactive,inactive
O=C(Nc1nccs1)c1cc(-c2cccnc2)nc2ccc(Br)cc12,79% (active),7%,5,100% (active),inactive,inactive,inactive,inactive
Nc1nc(N)c2c(ccc3c2ccn3CCCC2CCCNC2)n1 (stereo not drawn),55% (active),67% (active),-4,98% (active),inactive,inactive,inactive,inactive
CC1CCCC(Nc2noc(-c3sccc3Br)n2)C1 (stereo not drawn),99% (active),7%,0,102% (active),inactive,inactive,inactive,inactive
COc1cccc(C(=O)NCCOc2ccccc2)c1Oc1ccccc1,98% (active),14%,-4,98% (active),inactive,inactive,inactive,inactive
COc1ccc(C(=O)Nc2ccc(Cl)cc2C(=O)Nc2ccncc2)cc1,29%,7%,1,91% (active),inactive,inactive,inactive,inactive
CCN1CCc2c1cc(C(=O)N[C@@H](Cc1ccccc1)[C@H](O)CNC(C)(C)c1cccc(C(F)(F)F)c1)cc2N1CCCCS1(=O)=O,99% (active),6%,-1,100% (active),inactive,inactive,inactive,inactive
